Results: PubChem BioAssay AID1159580 (chemical genetic matrix, 2015)
In all, about 5,500 compounds went through this assay and about 2,000 (36%) were called active. Not shown: some 18% with an inconclusive outcome. Rule as the data show it: active = normalized growth mostly below about 0.91 (no sharp cut-off); inconclusive = no clear call, values can overlap the other calls; inactive = mostly above about 0.92. Some of the results follow.

Assay: chemical genetic growth profiling, strain panel (AID 1159580);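 also: tested at 20 µM; growth read once vehicle control cultures reached saturation at 30 °C; 1 = growth at the plate median or of vehicle wells; lower values mean less growth of the strain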
Details: growth OD

Measured: normalized growth

CC(=O)CC1CCCCN1 (configuration not stated)
inactive: S. cerevisiae deletion strains, locus YJR075W, strain HOC1, stronger effect = lower value 1.01 | S. cerevisiae deletion strains, locus YKL009W, strain mrt4, stronger effect = lower value 0.996 | S. cerevisiae deletion strains, locus YKL068W, stronger effect = lower value 1 | S. cerevisiae deletion strains, locus YKL085W, strain MDH1 (second series), stronger effect = lower value 0.983 | S. cerevisiae deletion strains, locus YKL085W, strain MDH1, stronger effect = lower value 0.983 | S. cerevisiae deletion strains, locus YKL160W, strain elf1, stronger effect = lower value 1.02 | S. cerevisiae deletion strains, locus YKL190W, strain CNB1, stronger effect = lower value 1.02 | S. cerevisiae deletion strains, locus YKR001C, strain vps1, stronger effect = lower value 0.994 | S. cerevisiae deletion strains, locus YKR026C, strain gcn3, stronger effect = lower value 1.02 | S. cerevisiae deletion strains, locus YKR091W, strain srl3, stronger effect = lower value 1.02 | S. cerevisiae deletion strains, locus YLL001W, strain dnm1, stronger effect = lower value 1.02 | S. cerevisiae deletion strains, locus YLL026W, stronger effect = lower value 1.02 | S. cerevisiae deletion strains, locus YLL041C, strain sdh2, stronger effect = lower value 1.01 | S. cerevisiae deletion strains, locus YLR027C, strain aat2, stronger effect = lower value 1.03 | S. cerevisiae deletion strains, locus YLR039C, strain RIC1, stronger effect = lower value 1.06 | S. cerevisiae deletion strains, locus YLR058C, strain SHM2, stronger effect = lower value 1.02 | S. cerevisiae deletion strains, locus YLR102C, strain apc9, stronger effect = lower value 0.996 | S. cerevisiae deletion strains, locus YLR113W, strain HOG1, stronger effect = lower value 0.981 | S. cerevisiae deletion strains, locus YLR221C, strain rsa3, stronger effect = lower value 1.03 | S. cerevisiae deletion strains, locus YLR258W, strain gsy2, stronger effect = lower value 1.02 | S. cerevisiae deletion strains, locus YLR262C, strain YPT6 (second series), stronger effect = lower value 1.03 | S. cerevisiae deletion strains, locus YLR262C, strain YPT6, stronger effect = lower value 1.1 | S. cerevisiae deletion strains, locus YLR268W, strain sec22, stronger effect = lower value 0.993 | S. cerevisiae deletion strains, locus YLR320W, strain mms22, stronger effect = lower value 1.04 | S. cerevisiae deletion strains, locus YLR330W, strain CHS5, stronger effect = lower value 1.01 | S. cerevisiae deletion strains, locus YLR342W, strain FKS1 (second series), stronger effect = lower value 0.993 | S. cerevisiae deletion strains, locus YLR342W, strain FKS1, stronger effect = lower value 1.02 | S. cerevisiae deletion strains, locus YLR357W, strain rsc2, stronger effect = lower value 0.995 | S. cerevisiae deletion strains, locus YLR370C, strain arc18, stronger effect = lower value 1.02 | S. cerevisiae deletion strains, locus YLR371W, strain rom2, stronger effect = lower value 0.994 | S. cerevisiae deletion strains, locus YLR384C, strain iki3, stronger effect = lower value 1.01 | S. cerevisiae deletion strains, locus YLR418C, strain cdc73, stronger effect = lower value 1 | S. cerevisiae deletion strains, locus YML016C, strain PPZ1, stronger effect = lower value 1.02 | S. cerevisiae deletion strains, locus YML032C, strain rad52, stronger effect = lower value 0.982 | S. cerevisiae deletion strains, locus YML120C, strain ndi1, stronger effect = lower value 1.02 | S. cerevisiae deletion strains, locus YML124C, strain tub3, stronger effect = lower value 0.995 | S. cerevisiae deletion strains, locus YMR058W, strain fet3, stronger effect = lower value 1.02 | S. cerevisiae deletion strains, locus YMR078C, strain ctf18, stronger effect = lower value 0.99 | S. cerevisiae deletion strains, locus YMR125W, strain sto1, stronger effect = lower value 1 | S. cerevisiae deletion strains, locus YMR129W, stronger effect = lower value 1.01 | S. cerevisiae deletion strains, locus YMR205C, strain PFK2, stronger effect = lower value 1.04 | S. cerevisiae deletion strains, locus YMR223W, strain ubp8, stronger effect = lower value 0.997 | S. cerevisiae deletion strains, locus YMR231W, strain pep5, stronger effect = lower value 1.01 | S. cerevisiae deletion strains, locus YMR263W, strain SAP30, stronger effect = lower value 1.02 | S. cerevisiae deletion strains, locus YMR307W, strain GAS1, stronger effect = lower value 1.08 | S. cerevisiae deletion strains, locus YNL067W, strain RPL9B, stronger effect = lower value 1.02 | S. cerevisiae deletion strains, locus YNL071W, strain lat1, stronger effect = lower value 1.02 | S. cerevisiae deletion strains, locus YNL128W, strain TEP1, stronger effect = lower value 1.01 | S. cerevisiae deletion strains, locus YNL153C, strain GIM3, stronger effect = lower value 1.02 | S. cerevisiae deletion strains, locus YNL183C, strain NPR1, stronger effect = lower value 0.954 | S. cerevisiae deletion strains, locus YNL209W, strain ssb2, stronger effect = lower value 1.02 | S. cerevisiae deletion strains, locus YNL233W, strain BNI4, stronger effect = lower value 1.02 | S. cerevisiae deletion strains, locus YNL248C, strain rpa49, stronger effect = lower value 1.01 | S. cerevisiae deletion strains, locus YNL250W, strain rad50, stronger effect = lower value 0.993 | S. cerevisiae deletion strains, locus YNL271C, strain bni1, stronger effect = lower value 0.993 | S. cerevisiae deletion strains, locus YNL298W, strain CLA4, stronger effect = lower value 0.988 | S. cerevisiae deletion strains, locus YNL307C, strain MCK1, stronger effect = lower value 0.995 | S. cerevisiae deletion strains, locus YNL322C, strain KRE1 (second series), stronger effect = lower value 1.01 | S. cerevisiae deletion strains, locus YNL322C, strain KRE1, stronger effect = lower value 1.01 | S. cerevisiae deletion strains, locus YNR049C, strain mso1, stronger effect = lower value 1.02 | S. cerevisiae deletion strains, locus YNR052C, strain pop2, stronger effect = lower value 0.98 | S. cerevisiae deletion strains, locus YOL006C, strain TOP1, stronger effect = lower value 1.04 | S. cerevisiae deletion strains, locus YOL012C, strain htz1 0.894 | S. cerevisiae deletion strains, locus YOL147C, strain pex11, stronger effect = lower value 0.993 | S. cerevisiae deletion strains, locus YOR001W, strain rrp6, stronger effect = lower value 1 | S. cerevisiae deletion strains, locus YOR061W, strain CKA2, stronger effect = lower value 1.01 | S. cerevisiae deletion strains, locus YOR069W, strain VPS5, stronger effect = lower value 0.999 | S. cerevisiae deletion strains, locus YOR070C, strain gyp1, stronger effect = lower value 1.03 | S. cerevisiae deletion strains, locus YOR080W, strain dia2, stronger effect = lower value 1.02 | S. cerevisiae deletion strains, locus YOR083W, strain WHI5, stronger effect = lower value 1.03 | S. cerevisiae deletion strains, locus YOR106W, strain vam3, stronger effect = lower value 1.01 | S. cerevisiae deletion strains, locus YOR136W, strain idh2, stronger effect = lower value 0.977 | S. cerevisiae deletion strains, locus YOR144C, strain elg1, stronger effect = lower value 1 | S. cerevisiae deletion strains, locus YOR184W, strain ser1, stronger effect = lower value 0.974 | S. cerevisiae deletion strains, locus YOR231W, strain MKK1, stronger effect = lower value 0.983 | S. cerevisiae deletion strains, locus YOR265W, strain rbl2, stronger effect = lower value 1.01 | S. cerevisiae deletion strains, locus YOR270C, strain vph1, stronger effect = lower value 1.05 | S. cerevisiae deletion strains, locus YOR290C, strain snf2, stronger effect = lower value 1 | S. cerevisiae deletion strains, locus YOR316C, strain cot1, stronger effect = lower value 0.991 | S. cerevisiae deletion strains, locus YPL051W, strain arl3, stronger effect = lower value 1.03 | S. cerevisiae deletion strains, locus YPL055C, strain LGE1, stronger effect = lower value 1.04 | S. cerevisiae deletion strains, locus YPL078C, strain atp4, stronger effect = lower value 1.02 | S. cerevisiae deletion strains, locus YPL106C, strain sse1, stronger effect = lower value 1 | S. cerevisiae deletion strains, locus YPL240C, strain hsp82, stronger effect = lower value 1.01 | S. cerevisiae deletion strains, locus YPL241C, strain CIN2, stronger effect = lower value 0.995 | S. cerevisiae deletion strains, locus YPL256C, strain CLN2, stronger effect = lower value 0.967 | S. cerevisiae deletion strains, locus YPR119W, strain clb2, stronger effect = lower value 0.993 | S. cerevisiae deletion strains, locus YPR141C, strain kar3, stronger effect = lower value 0.99 | S. cerevisiae deletion strains, locus YPR163C, strain tif3, stronger effect = lower value 0.993 | S. cerevisiae deletion strains, locus YPR167C, strain met16, stronger effect = lower value 0.987 | S. cerevisiae deletion strains, strain wtn01, stronger effect = lower value 1 | S. cerevisiae strains, strain wild type, stronger effect = lower value 1.02
